# Experimental data as given in ChEMBL document CHEMBL2218924, “A broad activity screen in support of a chemogenomic map for kinase signalling research and drug discovery” (Biochem J, 2013).
# Legend:
# [1] = molecular target: T1, Ephrin type-B receptor 1 (Homo sapiens) (UniProt P54762); settings: at 10 µM
# T1 sequence (whole entry): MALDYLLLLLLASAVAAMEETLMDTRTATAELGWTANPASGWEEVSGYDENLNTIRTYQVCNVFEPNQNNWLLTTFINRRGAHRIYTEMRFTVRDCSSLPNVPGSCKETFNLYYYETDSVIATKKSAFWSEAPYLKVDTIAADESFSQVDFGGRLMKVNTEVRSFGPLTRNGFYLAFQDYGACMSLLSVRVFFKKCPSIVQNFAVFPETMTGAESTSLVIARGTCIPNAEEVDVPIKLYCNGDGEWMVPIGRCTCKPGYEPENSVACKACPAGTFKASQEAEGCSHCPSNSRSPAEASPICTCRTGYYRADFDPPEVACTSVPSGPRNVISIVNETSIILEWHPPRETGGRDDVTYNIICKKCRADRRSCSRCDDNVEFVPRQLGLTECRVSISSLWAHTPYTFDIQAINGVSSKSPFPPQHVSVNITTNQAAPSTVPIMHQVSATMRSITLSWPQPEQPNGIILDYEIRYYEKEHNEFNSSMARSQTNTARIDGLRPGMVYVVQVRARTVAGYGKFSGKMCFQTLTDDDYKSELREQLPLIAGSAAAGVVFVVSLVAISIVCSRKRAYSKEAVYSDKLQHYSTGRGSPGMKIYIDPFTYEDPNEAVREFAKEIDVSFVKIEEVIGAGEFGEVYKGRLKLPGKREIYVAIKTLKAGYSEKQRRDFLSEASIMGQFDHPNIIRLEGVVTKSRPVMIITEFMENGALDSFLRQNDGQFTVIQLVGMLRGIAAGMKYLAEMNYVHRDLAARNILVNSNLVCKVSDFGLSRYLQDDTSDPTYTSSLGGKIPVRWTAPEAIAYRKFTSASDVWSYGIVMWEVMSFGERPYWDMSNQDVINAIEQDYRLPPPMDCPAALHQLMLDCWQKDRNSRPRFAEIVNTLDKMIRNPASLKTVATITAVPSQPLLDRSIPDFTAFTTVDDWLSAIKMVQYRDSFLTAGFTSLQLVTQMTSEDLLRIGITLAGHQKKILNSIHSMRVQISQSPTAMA
# [2] = molecular target: T2, Ephrin type-B receptor 2 (Homo sapiens) (UniProt P29323); settings: at 1 µM
# T2 sequence (whole entry): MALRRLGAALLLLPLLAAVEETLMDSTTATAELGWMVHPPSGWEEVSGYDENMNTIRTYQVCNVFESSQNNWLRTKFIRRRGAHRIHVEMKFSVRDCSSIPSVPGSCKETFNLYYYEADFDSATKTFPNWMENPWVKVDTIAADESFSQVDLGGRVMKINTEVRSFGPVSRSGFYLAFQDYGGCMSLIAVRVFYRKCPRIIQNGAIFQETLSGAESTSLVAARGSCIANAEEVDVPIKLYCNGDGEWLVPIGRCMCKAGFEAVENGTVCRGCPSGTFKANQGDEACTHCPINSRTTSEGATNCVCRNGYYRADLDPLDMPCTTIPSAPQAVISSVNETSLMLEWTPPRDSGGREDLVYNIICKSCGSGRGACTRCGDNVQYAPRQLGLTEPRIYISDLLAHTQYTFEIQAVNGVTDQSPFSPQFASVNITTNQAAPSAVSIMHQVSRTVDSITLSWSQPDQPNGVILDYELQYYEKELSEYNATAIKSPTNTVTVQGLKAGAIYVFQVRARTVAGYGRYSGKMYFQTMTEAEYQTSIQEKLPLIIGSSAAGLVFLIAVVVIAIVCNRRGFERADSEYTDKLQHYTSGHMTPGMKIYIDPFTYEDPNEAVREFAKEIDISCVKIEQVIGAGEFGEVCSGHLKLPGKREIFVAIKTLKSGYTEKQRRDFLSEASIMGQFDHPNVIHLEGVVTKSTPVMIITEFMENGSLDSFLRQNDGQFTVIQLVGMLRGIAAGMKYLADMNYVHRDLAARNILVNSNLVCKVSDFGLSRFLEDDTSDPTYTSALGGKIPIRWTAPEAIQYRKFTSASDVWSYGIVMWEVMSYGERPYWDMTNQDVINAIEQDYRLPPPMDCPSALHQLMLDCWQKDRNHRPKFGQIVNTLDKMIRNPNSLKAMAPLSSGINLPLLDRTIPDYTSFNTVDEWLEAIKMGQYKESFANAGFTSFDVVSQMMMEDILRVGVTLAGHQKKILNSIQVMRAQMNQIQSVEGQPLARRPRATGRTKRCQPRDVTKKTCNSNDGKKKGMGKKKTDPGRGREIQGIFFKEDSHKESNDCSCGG
# [3] = molecular target: T2, Ephrin type-B receptor 2 (Homo sapiens); settings: at 10 µM
# [4] = molecular target: T3, Ephrin type-B receptor 3 (Homo sapiens) (UniProt P54753); settings: at 1 µM
# T3 sequence (whole entry): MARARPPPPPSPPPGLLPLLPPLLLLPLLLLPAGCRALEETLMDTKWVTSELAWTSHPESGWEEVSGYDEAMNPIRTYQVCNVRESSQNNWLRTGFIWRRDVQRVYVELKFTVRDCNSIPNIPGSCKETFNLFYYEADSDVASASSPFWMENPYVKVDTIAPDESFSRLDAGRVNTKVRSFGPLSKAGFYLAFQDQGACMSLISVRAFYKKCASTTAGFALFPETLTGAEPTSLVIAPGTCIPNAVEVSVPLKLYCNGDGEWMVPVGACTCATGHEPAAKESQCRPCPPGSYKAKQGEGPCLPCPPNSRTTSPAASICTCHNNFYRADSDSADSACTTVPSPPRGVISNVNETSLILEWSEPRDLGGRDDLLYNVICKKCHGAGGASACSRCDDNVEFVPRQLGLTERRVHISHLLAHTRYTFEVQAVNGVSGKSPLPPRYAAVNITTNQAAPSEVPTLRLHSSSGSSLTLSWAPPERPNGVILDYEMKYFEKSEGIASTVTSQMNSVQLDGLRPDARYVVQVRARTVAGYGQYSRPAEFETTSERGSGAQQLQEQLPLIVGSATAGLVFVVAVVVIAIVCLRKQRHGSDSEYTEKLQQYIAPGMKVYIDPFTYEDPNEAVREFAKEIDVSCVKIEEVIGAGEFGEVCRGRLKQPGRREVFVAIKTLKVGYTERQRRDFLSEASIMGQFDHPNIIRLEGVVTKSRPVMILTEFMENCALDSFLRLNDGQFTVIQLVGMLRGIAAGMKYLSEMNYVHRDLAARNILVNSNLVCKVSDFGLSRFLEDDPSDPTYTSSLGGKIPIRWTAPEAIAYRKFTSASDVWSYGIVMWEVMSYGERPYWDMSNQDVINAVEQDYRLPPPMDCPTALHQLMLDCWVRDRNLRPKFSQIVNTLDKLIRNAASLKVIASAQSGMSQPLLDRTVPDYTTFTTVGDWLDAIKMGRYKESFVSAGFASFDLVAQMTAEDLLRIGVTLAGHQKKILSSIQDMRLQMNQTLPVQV
# [5] = molecular target: T3, Ephrin type-B receptor 3 (Homo sapiens); settings: at 10 µM
# [6] = molecular target: T4, Ephrin type-B receptor 4 (Homo sapiens) (UniProt P54760); settings: at 1 µM
# T4 sequence (whole entry): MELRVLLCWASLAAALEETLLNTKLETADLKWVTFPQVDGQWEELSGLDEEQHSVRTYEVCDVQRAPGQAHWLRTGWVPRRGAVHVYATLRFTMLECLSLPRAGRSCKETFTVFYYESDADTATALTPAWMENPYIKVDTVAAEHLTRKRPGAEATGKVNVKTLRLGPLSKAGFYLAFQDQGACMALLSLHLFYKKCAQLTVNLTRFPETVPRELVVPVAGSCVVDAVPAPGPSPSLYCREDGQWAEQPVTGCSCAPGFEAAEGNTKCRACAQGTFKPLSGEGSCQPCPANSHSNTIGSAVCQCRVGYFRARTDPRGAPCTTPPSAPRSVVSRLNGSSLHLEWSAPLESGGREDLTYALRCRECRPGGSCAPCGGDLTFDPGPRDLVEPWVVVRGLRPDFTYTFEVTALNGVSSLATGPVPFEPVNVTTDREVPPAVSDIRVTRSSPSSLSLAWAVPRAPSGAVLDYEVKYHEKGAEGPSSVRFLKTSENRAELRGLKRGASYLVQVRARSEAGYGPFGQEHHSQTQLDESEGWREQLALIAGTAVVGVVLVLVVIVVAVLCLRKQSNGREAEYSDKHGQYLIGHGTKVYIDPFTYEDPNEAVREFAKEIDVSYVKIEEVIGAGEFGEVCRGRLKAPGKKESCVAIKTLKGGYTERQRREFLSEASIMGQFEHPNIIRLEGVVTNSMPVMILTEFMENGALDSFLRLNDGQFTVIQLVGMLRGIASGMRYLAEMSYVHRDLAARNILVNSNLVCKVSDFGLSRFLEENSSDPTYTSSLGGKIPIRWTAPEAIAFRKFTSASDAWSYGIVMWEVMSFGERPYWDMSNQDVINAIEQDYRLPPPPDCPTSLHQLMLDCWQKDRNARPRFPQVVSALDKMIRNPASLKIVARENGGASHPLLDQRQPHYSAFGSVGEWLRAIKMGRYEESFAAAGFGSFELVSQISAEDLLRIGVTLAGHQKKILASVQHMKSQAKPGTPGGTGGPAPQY
# [7] = molecular target: T4, Ephrin type-B receptor 4 (Homo sapiens); settings: at 10 µM
# [8] = molecular target: Receptor tyrosine-protein kinase erbB-4 (Homo sapiens) (UniProt Q15303); settings: at 1 µM
# Chain of Receptor tyrosine-protein kinase erbB-4 (Homo sapiens) (Q15303 whole entry): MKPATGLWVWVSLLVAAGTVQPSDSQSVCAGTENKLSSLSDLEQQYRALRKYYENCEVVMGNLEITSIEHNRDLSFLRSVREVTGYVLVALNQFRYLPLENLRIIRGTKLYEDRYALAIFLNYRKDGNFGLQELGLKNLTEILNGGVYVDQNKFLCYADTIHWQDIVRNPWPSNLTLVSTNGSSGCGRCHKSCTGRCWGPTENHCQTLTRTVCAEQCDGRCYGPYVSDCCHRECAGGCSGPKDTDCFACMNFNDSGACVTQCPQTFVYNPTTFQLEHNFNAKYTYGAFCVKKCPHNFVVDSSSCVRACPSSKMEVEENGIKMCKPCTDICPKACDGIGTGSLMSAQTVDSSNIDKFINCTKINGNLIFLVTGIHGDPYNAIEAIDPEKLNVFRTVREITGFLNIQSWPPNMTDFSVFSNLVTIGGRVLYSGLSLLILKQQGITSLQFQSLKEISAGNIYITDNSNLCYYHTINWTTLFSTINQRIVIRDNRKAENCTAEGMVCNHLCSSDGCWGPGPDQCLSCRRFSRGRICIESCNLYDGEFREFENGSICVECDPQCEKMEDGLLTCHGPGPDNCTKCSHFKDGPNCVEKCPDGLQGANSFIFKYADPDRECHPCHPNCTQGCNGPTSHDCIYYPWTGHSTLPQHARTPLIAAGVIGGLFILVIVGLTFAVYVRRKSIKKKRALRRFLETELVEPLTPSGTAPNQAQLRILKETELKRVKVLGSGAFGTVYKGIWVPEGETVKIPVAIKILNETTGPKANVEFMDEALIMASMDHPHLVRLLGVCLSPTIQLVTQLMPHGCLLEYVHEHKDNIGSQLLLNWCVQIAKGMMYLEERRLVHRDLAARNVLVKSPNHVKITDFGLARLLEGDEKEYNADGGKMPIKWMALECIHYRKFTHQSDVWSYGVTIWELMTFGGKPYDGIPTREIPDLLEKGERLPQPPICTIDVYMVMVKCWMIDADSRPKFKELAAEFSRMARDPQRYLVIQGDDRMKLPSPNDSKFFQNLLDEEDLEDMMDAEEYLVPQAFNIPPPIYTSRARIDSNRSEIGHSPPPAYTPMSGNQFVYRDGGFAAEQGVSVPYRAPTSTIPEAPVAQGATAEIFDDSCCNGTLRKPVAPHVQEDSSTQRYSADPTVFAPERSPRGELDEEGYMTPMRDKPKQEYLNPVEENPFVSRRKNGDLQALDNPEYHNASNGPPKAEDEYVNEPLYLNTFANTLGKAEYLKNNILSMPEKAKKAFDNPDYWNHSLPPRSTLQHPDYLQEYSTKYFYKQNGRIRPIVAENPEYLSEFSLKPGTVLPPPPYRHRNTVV
# [9] = molecular target: Receptor tyrosine-protein kinase erbB-4 (Homo sapiens) (UniProt Q15303); settings: at 10 µM
# [10] = molecular target: Focal adhesion kinase 1 (Homo sapiens) (UniProt Q05397); settings: at 1 µM
# Chain of Focal adhesion kinase 1 (Homo sapiens) (Q05397 2-1052 limits assumed): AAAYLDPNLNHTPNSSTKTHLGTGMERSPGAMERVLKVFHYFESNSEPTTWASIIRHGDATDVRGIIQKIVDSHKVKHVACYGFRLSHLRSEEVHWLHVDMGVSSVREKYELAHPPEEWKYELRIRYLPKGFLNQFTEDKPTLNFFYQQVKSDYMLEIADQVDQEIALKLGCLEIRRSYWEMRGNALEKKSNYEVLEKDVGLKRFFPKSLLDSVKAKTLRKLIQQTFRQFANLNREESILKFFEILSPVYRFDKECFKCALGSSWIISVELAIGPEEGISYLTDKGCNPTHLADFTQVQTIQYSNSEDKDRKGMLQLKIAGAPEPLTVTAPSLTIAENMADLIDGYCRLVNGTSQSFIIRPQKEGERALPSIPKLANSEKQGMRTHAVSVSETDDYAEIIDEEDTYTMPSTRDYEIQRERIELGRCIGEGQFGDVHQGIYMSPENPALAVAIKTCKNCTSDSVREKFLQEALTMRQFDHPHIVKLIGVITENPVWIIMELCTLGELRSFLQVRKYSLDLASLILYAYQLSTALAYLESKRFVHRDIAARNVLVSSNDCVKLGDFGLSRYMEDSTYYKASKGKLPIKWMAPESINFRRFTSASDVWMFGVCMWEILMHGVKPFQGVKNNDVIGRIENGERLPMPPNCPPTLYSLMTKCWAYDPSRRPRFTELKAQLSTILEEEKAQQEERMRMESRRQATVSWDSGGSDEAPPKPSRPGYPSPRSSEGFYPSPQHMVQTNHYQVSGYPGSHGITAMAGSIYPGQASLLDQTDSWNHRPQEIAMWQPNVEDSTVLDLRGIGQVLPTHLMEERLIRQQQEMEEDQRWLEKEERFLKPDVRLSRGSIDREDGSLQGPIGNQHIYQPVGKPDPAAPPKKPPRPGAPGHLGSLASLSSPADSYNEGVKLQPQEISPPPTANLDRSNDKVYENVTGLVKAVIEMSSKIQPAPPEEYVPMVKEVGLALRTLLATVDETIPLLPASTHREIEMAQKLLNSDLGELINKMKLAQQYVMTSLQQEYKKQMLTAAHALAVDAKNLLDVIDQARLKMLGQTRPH
compound,measurement,setting,value
COC(=O)[C@@]1(O)C[C@H]2O[C@]1(C)n1c3ccccc3c3c4c(c5c6ccccc6n2c5c31)C(=O)NC4,residual activity,[1],4%
same,residual activity,[2],114%
same,residual activity,[3],55%
same,residual activity,[4],110% (inactive)
same,residual activity,[5],100%
same,residual activity,[6],71%
same,residual activity,[7],22%
same,residual activity,[8],64%
same,residual activity,[9],19%
same,residual activity,[10],39%
